The sample as a whole holds a higher share of hits than the screen did.
LmPK inhibitor – inhibitors of Leishmania mexicana pyruvate kinase | Potency, µM (doses to about 57.5 µM), inactives show at the top dose activity change, negative = inhibition, usual class: inhibitors | purified LmPK, Kinase-Glo ATP luminescence, 1 h | Q27686 | actives 0.37% (n = 290,000); also: potency is read from the fitted curve at half-maximal effect; % is scaled to controls: 0 for no effect and ±100 for the full control effect
Target sequence (Q27686 whole entry, looked up): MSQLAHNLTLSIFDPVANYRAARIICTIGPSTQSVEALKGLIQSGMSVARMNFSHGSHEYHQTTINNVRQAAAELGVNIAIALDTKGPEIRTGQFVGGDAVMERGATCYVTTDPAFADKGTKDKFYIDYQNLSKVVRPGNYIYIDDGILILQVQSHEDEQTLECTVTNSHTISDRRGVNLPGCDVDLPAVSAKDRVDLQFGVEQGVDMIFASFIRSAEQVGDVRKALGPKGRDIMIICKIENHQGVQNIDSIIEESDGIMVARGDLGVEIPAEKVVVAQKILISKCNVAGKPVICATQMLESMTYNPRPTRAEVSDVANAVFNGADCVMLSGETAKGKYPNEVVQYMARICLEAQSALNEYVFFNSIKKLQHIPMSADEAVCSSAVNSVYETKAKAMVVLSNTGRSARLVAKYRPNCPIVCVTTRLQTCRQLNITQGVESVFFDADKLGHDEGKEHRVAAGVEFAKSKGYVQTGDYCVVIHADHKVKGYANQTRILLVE
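In 50 mM imidazole pH 7.2 with 7 mM MgCl2, LmPK (0.1 nM) turned over PEP (0.5 mM) and ADP (0.1 mM) for 1 h at room temperature. Luciferase read-out of ATP.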
RE007 growth inh – less growth of the S. pombe RE007 Vpr strain | S. pombe RE007 Vpr strain, BacTiter-Glo ATP luminescence, 24 h | Potency, µM (doses to about 92.2 µM), inactives show top-dose activity change, negative = less growth, hits mostly inhibitors | actives 0.21% (n = 360,000) | AID 651644; active = well fitted falling curve with a large enough effect; inconclusive = small, poorly fitted or top-dose-only effect; inactive = no such curve, though single readings can be large or run the other way; also: potency is read from the fitted curve at half-maximal effect; % is scaled to controls: 0 for no effect and ±100 for the full control effect; nearly all actives have a fitted effect of over 50% in size
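Fission yeast RE007 carrying one integrated HIV-1 vpr copy, seeded at OD 0.01 in PMG+AL medium with 23 nL pinned compound. Grown 24 h at 30 degrees; viability read by BacTiter-Glo luminescence after 5 min.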
TbPYK inhibitor – T. brucei pyruvate kinase inhibition; TbPYK enzyme, Kinase-Glo Plus ATP luminescence, 45 min; Potency, µM (series often up to 76.8 µM), inactives show top-dose activity, negative = inhibition, usual class: inhibitors; actives 0.12% (n = 410,000); also: potency is read from the fitted curve at half-maximal effect; % is scaled to controls: 0 for no effect and ±100 for the full control effect; nearly all actives have a fitted effect of over 50% in size
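Glycolytic pyruvate kinase of T. brucei was incubated with substrate, test compound and 130 uM ADP for 45 minutes at room temperature. Luminescent Kinase-Glo Plus signal was measured after 10 minutes.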
Shiga inhibitor – blocks Shiga toxin action in Vero cells; Vero cells, Shiga toxin protein synthesis inhibition reporter; inhibition, % at 38.7 µM; actives 9.2% (n = 290,000); AID 2315; in the data active = inhibition mostly above about 28%, no sharp cut-off; inactive = mostly below about 43%; also: 0% is about no effect
FBPA Giardia inh – Giardia lamblia aldolase inhibition. A8B2U2. purified Giardia FBPA. Potency, µM (top dose mostly 59.6 µM), for the others: at the highest dose activity, negative = inhibition, actives largely listed as inhibitors. actives 0.71% (n = 290,000). AID 2451; also: potency is read from the fitted curve at half-maximal effect; % is scaled to controls: 0 for no effect and ±100 for the full control effect; nearly all actives have a fitted effect of over 55% in size
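Giardia FBPA (40 nM reagent) was preincubated 10 min at RT with compound (up to 57.5 uM final), then substrate plus GAPDH/TPI/NAD/arsenate coupling system with diaphorase/resazurin was added; resorufin fluorescence (525/598 nm) was read after 20 min.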
CHX counter – affects cycloheximide protein synthesis inhibition readout, counter-screen; cell reporter, cycloheximide protein synthesis inhibition counterscreen; max response, %; actives 12% (n = 300,000); in the data active = max response mostly above about 13%, no sharp cut-off; inactive = mostly below about 14%; also: read at 38.3 µM for the half of the compounds with a filed dose; 0% is about no effect
* marks the source's active call; other numbers are inactive results; [ ] = another dose, or the depositor's remark. Unless noted, calls follow the shape of the dose curve; as a rule, active = well fitted curve in the direction sought with a large enough effect; inconclusive = small, poorly fitted or top-dose-only effect, or another doubt; inactive = no such curve, though single readings can be large; an effect the other way counts as inactive or inconclusive.

Screening CC(=O)c1cccc(NC(=O)CSCc2ccccc2)c1 returned LmPK inhibitor 3.0%, RE007 growth inh -6.6%, TbPYK inhibitor -2.2%, Shiga inhibitor 71.3*, FBPA Giardia inh 3.5% and CHX counter 39.3*.
`CCOc1ccc(-c2cc3c(=O)n(Cc4nc(-c5ccccc5OCC)oc4C)ccn3n2)cc1Cl` gave TbPYK inhibitor -4.4%.
COc1ccc2c(c1)cc(C(=O)N[C@@H](CCSC)C(=O)N1CCC[C@H]1C(=O)O)n2C was read as LmPK inhibitor -16.0%, RE007 growth inh 4.8%, TbPYK inhibitor 1.1%, Shiga inhibitor 8.2, FBPA Giardia inh -4.3% and CHX counter -1.6.
Cc1ccc2c(c1)C(O)(CC(=O)/C=C/C=C/c1ccccc1)C(=O)N2 (centres undefined) was read as LmPK inhibitor 7.0%, RE007 growth inh -28.2%, TbPYK inhibitor -10.4%, Shiga inhibitor 22.5, FBPA Giardia inh 0.0% and CHX counter 27.2*.
`O=C(CCCOc1ccccc1)Nc1cccc(S(=O)(=O)N2CCCCCC2)c1` gave RE007 growth inh -7.6% and TbPYK inhibitor 0.9%.
`Cc1nc(NC(=O)CCc2ccccc2)sc1C` gave LmPK inhibitor -1.3%, RE007 growth inh 24.5%, TbPYK inhibitor 4.5%, Shiga inhibitor 68.0*, FBPA Giardia inh -1.2% and CHX counter 40.4*.
Screening CC(C)c1ccc(N2C(=O)CSC23C(=O)N(Cc2ccccc2)c2ccccc23)cc1 (centres undefined) returned TbPYK inhibitor -0.1%.
For Cc1ccc2c(CC(=O)NC3=NCCS3)coc2c1 the results were LmPK inhibitor 2.9%, RE007 growth inh -2.8%, TbPYK inhibitor 2.1%, Shiga inhibitor 57.6*, FBPA Giardia inh -0.5% and CHX counter 28.7*.
`CCN1CCN(C(=O)c2cc3c(=O)n4ccccc4nc3s2)CC1` gave LmPK inhibitor 0.3%, RE007 growth inh -1.9%, TbPYK inhibitor 0.0%, Shiga inhibitor 16.8, FBPA Giardia inh 5.0% and CHX counter 10.1.
Cc1cc(C)cc(OCC(=O)Nc2cc(C)on2)c1 was read as LmPK inhibitor 4.0%, RE007 growth inh 9.8%, TbPYK inhibitor -0.9%, Shiga inhibitor -7.1, FBPA Giardia inh 4.6% and CHX counter -2.4.
COc1cccc(C2C(=O)N(C3CCCCC3)CC(=O)N2Cc2ccc(Cl)cc2)c1 (centres undefined) was read as TbPYK inhibitor 6.8%.
Cc1ccc(C(=O)Cn2cnc3ccccc3c2=O)cc1 was read as LmPK inhibitor 0.1%, RE007 growth inh -2.5%, TbPYK inhibitor -1.4%, Shiga inhibitor 75.7*, FBPA Giardia inh 3.6% and CHX counter 30.4*.
Screening CN(C)c1ccc(/C=N/NC(=O)c2ccccc2O)o1 returned LmPK inhibitor 0.0%, RE007 growth inh -6.1%, TbPYK inhibitor inconclusive, Shiga inhibitor 131.4*, FBPA Giardia inh -21.5% and CHX counter 20.5*.
Screening CCn1c(CN2CCOCC2)nc2cc(NC(=O)c3ccc([N+](=O)[O-])cc3)ccc21 returned TbPYK inhibitor 1.6%.
Screening CCSc1nnc(NC(=O)c2ccccc2C)s1 returned LmPK inhibitor -3.1%, RE007 growth inh -26.5%, TbPYK inhibitor -0.4%, Shiga inhibitor 125.3*, FBPA Giardia inh -8.0% and CHX counter 36.1*.
Screening CCOc1cc(/C=N/Nc2nncc(-c3ccccc3)n2)ccc1O returned LmPK inhibitor 1.9%, RE007 growth inh 0.4%, TbPYK inhibitor -8.6%, Shiga inhibitor -6.3, FBPA Giardia inh 1.0% and CHX counter 8.4.
`O=C(Cc1coc2cc3c(cc12)CCC3)NC1CCCCCCC1` gave LmPK inhibitor -2.0%, RE007 growth inh -6.5%, TbPYK inhibitor 2.5%, Shiga inhibitor 2.3, FBPA Giardia inh 15.3% and CHX counter 12.4*.
For COc1cccc(NCc2cccn2-c2nnc(N3CCC(C)CC3)s2)c1 the results were TbPYK inhibitor -0.3%.
For CS(=O)(=O)c1nc(-c2ccc(Br)cc2)n[nH]1 the results were LmPK inhibitor 2.9%, RE007 growth inh -8.4%, TbPYK inhibitor 3.7%, Shiga inhibitor 73.8, FBPA Giardia inh 11.6% and CHX counter -0.9.
Screening Cc1ccccc1CN(C)Cc1cc(=O)oc2c(C)c(C)ccc12 returned LmPK inhibitor -2.2%, RE007 growth inh 7.8%, TbPYK inhibitor 3.4%, Shiga inhibitor 48.9, FBPA Giardia inh 4.6% and CHX counter 23.0*.
CCOc1ccc(NC(=S)NCc2cccnc2)cc1 was read as LmPK inhibitor 0.1%, RE007 growth inh -19.6%, TbPYK inhibitor -3.7%, Shiga inhibitor 4.7, FBPA Giardia inh 4.9% and CHX counter 7.5.
Screening COc1ccc(C2=NOC(C(=O)NCC(C)C)C2)cc1 (centres undefined) returned LmPK inhibitor 2.4%, RE007 growth inh -3.8%, TbPYK inhibitor 4.0%, Shiga inhibitor 60.9*, FBPA Giardia inh 0.7% and CHX counter 44.7*.
Screening Cc1cc(C)nc(Nc2ccc(N3CCCC3)cc2)n1 returned LmPK inhibitor -10.2%, RE007 growth inh 8.9%, TbPYK inhibitor -20.3%, Shiga inhibitor 90.3*, FBPA Giardia inh -28.0% and CHX counter 30.3*.
Screening NC1=NC[C@H](Cc2ccc(O)cc2)N1CCc1cc(C(F)(F)F)cc(C(F)(F)F)c1 returned LmPK inhibitor 3.9%, RE007 growth inh -5.4%, TbPYK inhibitor -1.1%, Shiga inhibitor 16.1, FBPA Giardia inh 11.7% and CHX counter 18.5*.
For Nc1nc(Nc2ccccc2)sc1C(=O)c1ccccc1 the results were LmPK inhibitor 6.9%, RE007 growth inh 21.1%, TbPYK inhibitor -10.3%, Shiga inhibitor 89.7*, FBPA Giardia inh 9.9% and CHX counter 36.2*.
C=CCNC(=O)Cn1nnc(-c2ccc(-c3ccc(OC)cc3)cc2)n1 was read as LmPK inhibitor 0.1%, RE007 growth inh -2.5%, TbPYK inhibitor -2.0%, Shiga inhibitor 51.0*, FBPA Giardia inh 3.0% and CHX counter 22.7*.
Screening O=C(NCCc1ccccc1)c1ccc(NCC2CCCO2)c([N+](=O)[O-])c1 (centres undefined) returned LmPK inhibitor 7.9%, RE007 growth inh 14.8%, TbPYK inhibitor -1.6%, Shiga inhibitor 116.8*, FBPA Giardia inh -2.2% and CHX counter 42.6*.
O=C(C1CCCCC1)N(Cc1cccnc1)c1nc2ccc(Cl)cc2s1 was read as TbPYK inhibitor -2.5%.

Assay outcomes (PubChem)
